Results published in the OligoGym collection.

Each sequence was assayed against TRIM2 (assay: pooled miR-30 sensor sort-seq; sequence = guide strand). Conditions: shRNA.
Note: reference of the scale not given here.

Sequence | sensor-assay potency score (higher = more potent)
TATTGCTATTTACAGCTGCAAA | -1.54
TAGAGTCTCAGAGACAGGGTAA | -0.389
TTGTCTTAAATTTCCCATCGGA | 0.291
TTTTTGTCTTAAATTTCCCATC | -1.5
TTCCATTTGTAGATGCAGCTAC | 0.668
TTAATTGAAAGTTTCATTGTAG | 0.799
TAAAATTCCATCACATTCCCAT | 0.363
TTTCCAGTGCTGTACATGCTTG | -1.12
TTGAATCCACTGCTACACCTGT | -0.182
TTCCATTTGAATCCACTGCTAC | -0.305
TTTCATTGTAGACTAAAGCATC | -0.921
ATCACTTTCAGCTTAAACGGGC | -0.591

The sequences below were run against TRIM38 in the same assay as above. Conditions: shRNA.

Sequence | sensor-assay potency score (higher = more potent)
TTCTTGATCCGTCTCTTTGAGG | -1.24
TCTGTCTTCAAGTTGCTTCAGT | 0.253
TTAGTTATTCGCATTGCTGTGG | 0.226
TTTTGTCACAGCTTTCTGGAGC | -0.543
TAACATTTTCTTCACATCGAAG | -1.18
TTCACATCGAAGTAAAGCTTGG | -0.536
TAAACCTGGAAATAGGGCCGGA | -0.714
TTTCCATTTAGTTATTCGCATT | -1.66
TTAACATTTTCTTCACATCGAA | -0.794
TTTCTTTTTGCACAGCCTGAGG | -1.54
